Here are results for five compounds from PubChem BioAssay.

The source made the active and inactive calls. Unless noted, the rule behind the calls is not given here.

Experiment [1] has as its system Wnt5a (protein binding on small-molecule microarray). Kind of experiment: small molecules binding Wnt5a protein – biophysical, small-molecule microarray, 635/667 nm fluorescence, primary screen (AID 1142).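 Note: fluorescence read at 667 nm with signal to noise per printed feature.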 Particulars: 635 nm fluorescence, higher = more signal.
The nature of experiment [2]: ATP-based viability of Huh7 replicon cells – cell-based, CellTiter-Glo luminescence, basal, 48 h, cytotoxicity control for HCV replication inhibitor project, primary screen (AID 1143).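 Note: Huh7 hepatoma cells carrying a hepatitis C replication reporter with no stimulus; test concentration not given here.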 The settings on record: higher = more signal, called active from +8 up or from −8 down. A general note: In antiviral work, replicon cells carry a viral genome segment that copies itself.

Experiment [3] is described as follows: Pseudomonas biofilm growth suppression – PAO1 strain, BacTiter-Glo luminescence, LB-PBS, primary screen (AID 1144). The settings on record: P. aeruginosa PAO1 biofilm, 12 h, higher = more signal.
Experiment [4] in a line: basal CRE-LacZ reporter activity in PC12 – cell-based, unstimulated, primary screen (AID 1145). Particulars: no forskolin, luminescence, 4.5 h, higher = more signal, called active from +8 up or from −8 down.
Experiment [5] can be described thus: forskolin-driven CRE-LacZ activity in PC12 – cell-based, CRE-LacZ reporter, forskolin-stimulated, primary screen (AID 1146).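 Note: PC12 cells with 6xCRE LacZ reporter stimulated by forskolin 10 µM; beta-galactosidase reporter signal reflecting CREB driven transcription.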 Particulars: luminescence, 4.5 h, higher = more signal, called active from +8 up or from −8 down.
The target of experiment [6] is Streptavidin (Streptomyces avidinii) (UniProt P22629). In words: compounds binding control protein streptavidin – biophysical, small-molecule microarray, 635/667 nm fluorescence, artefact control for SMM compound annotation, primary screen (AID 1147).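 Note: signal reflects streptavidin binding to arrayed compounds as a control protein.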 Particulars: higher = more signal.
The nature of experiment [7]: probe aInhba binding on compound microarray – biochemical, small-molecule microarray, 635/667 nm fluorescence, primary screen (AID 1148).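 Note: score merges 667nm spot fluorescence with signal-to-noise for antibody binding to printed compounds.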 Particulars: higher = more signal.
Experiment [8] has as its target Torsin-1A (Homo sapiens) (UniProt O14656). Kind of experiment: TOR1A wild-type binding on microarray – cell lysate, small-molecule microarray, lysate, 635/667 nm, primary screen (AID 1149). The settings on record: COS7 hTOR1A-WT lysate, 635 nm fluorescence, higher = more signal.
Experiment [9] shares this target. In words: torsin A mutant lysate binding on microarrays – cell lysate, small-molecule microarray, COS7 lysate, 635/667 nm fluorescence, primary screen (AID 1150).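 Note: score pools 667 nm emission and signal to noise measuring lysate protein binding.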 Particulars: COS7 hTOR1A mutant lysate, 635 nm fluorescence, higher = more signal.
The test system of experiment [10] is Sonic hedgehog protein (Shh). In words: Sonic hedgehog microarray binding compounds – biochemical, small-molecule microarray, 635/667 nm fluorescence, primary screen (AID 1151).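 Note: Shh protein binding to compounds spotted on small-molecule microarray slides; score combines spot fluorescence intensity with signal-to-noise across triplicate slides.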 The settings on record: 635 nm fluorescence, higher = more signal.
Experiment [11] in a line: optical density shifts of acrAB sulA E. coli – strain DRC41, OD650, 48 h, E. coli filamentation inducer project, primary screen (AID 1152).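 Note: E. coli MC1000 strain DRC41 lacking acrAB efflux pump and sulA.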 Particulars: higher = more signal, called active from +8 up or from −8 down.
Experiment [12] can be described thus: probe aLefty1 binding on compound microarray – biochemical, small-molecule microarray, 635/667 nm fluorescence, primary screen (AID 1153).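 Note: score merges spot fluorescence with signal-to-noise ratio from the scanned slide images.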 Particulars: higher = more signal.
Experiment [13] is described as follows: plasmodial surface anion channel blockers, osmotic lysis – cell-based, P. falciparum Indochina, OD700, 1 h, primary screen (AID 1154). The settings on record: P. falciparum Indochina infected RBC osmotic lysis, higher = more signal, called active from +8 up or from −8 down.
Experiment [14] is described as follows: plasmodial surface anion channel blockers, osmotic lysis – cell-based, P. falciparum Indochina, OD700, 2 h, primary screen (AID 1155).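 Note: lysis reports solute entry through the parasite surface anion channel PSAC.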 The settings on record: P. falciparum Indochina infected erythrocytes, higher = more signal, called active from +8 up or from −8 down.
Experiment [15] can be described thus: changes in parasitized red cell lysis, either direction – P. falciparum Indochina, OD700, 3 h, PSAC antagonist project, primary screen (AID 1156). Particulars: P. falciparum-infected erythrocytes, osmotic lysis, higher = more signal, called active from +8 up or from −8 down.
A short description of experiment [16]: plasmodial surface anion channel blockers, osmotic lysis – cell-based, P. falciparum Indochina, OD700, 18 h, primary screen (AID 1157). The settings on record: P. falciparum Indochina infected erythrocytes, osmotic lysis OD700, 18 h; higher = more signal, called active from +8 up or from −8 down.
Experiment [17] can be described thus: S6 kinase pathway phospho-S6 level changes – cell-based, A549, cytoblot, luminescence, serum-stimulated, primary screen (AID 1158).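 Note: serum-stimulated A549 lung adenocarcinoma cells; signal is phosphorylated S6 detected by cytoblot immunostaining with HRP secondary.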 The settings on record: 5 h, higher = more signal.
The target of experiment [18] is NADPH oxidase 2 (Homo sapiens) (UniProt P04839). Kind of experiment: compounds shifting NOX2 Amplex Red fluorescence – cell-based, HEK293-NOX2, PMA-stimulated, NOX inhibitor project, primary screen (AID 1159). Note: test concentration not given here. Particulars: 45 min, higher = more signal, called active from +8 up or from −8 down.
For experiment [19], the target named is NADPH oxidase 4 (Homo sapiens) (UniProt Q9NPH5). In words: compounds shifting NOX4 Amplex Red fluorescence – cell-based, HEK293-NOX4, tetracycline-induced, NOX inhibitor project, primary screen (AID 1160). The settings on record: HEK293-NOX4, Amplex Red H2O2 fluorescence, 45 min; higher = more signal, called active from +8 up or from −8 down.
Experiment [20] addresses NADPH oxidase 5 (Homo sapiens) (UniProt Q96PH1). Kind of experiment: compounds shifting NOX5 Amplex Red fluorescence – cell-based, HEK293-NOX5, NOX inhibitor project, primary screen (AID 1161). The settings on record: HEK293-NOX5, ionomycin, 45 min, higher = more signal.

Sequence of NADPH oxidase 2 (Homo sapiens) (P04839 whole entry, looked up): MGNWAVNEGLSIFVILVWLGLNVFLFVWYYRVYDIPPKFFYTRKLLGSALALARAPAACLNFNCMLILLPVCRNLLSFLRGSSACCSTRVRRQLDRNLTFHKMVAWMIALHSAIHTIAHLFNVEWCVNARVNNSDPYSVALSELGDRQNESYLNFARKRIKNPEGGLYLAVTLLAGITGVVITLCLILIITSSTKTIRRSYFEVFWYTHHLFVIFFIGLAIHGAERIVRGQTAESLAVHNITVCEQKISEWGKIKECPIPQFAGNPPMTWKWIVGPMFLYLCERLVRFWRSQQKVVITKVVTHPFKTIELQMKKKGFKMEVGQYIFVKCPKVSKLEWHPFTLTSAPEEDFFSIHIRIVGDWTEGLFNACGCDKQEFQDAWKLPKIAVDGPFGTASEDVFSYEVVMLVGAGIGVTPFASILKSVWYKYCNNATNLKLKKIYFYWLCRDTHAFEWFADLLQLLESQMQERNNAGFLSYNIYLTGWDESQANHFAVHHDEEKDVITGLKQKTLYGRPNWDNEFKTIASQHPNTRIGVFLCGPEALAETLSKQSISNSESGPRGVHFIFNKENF
Sequence of NADPH oxidase 5 (Homo sapiens) (Q96PH1 whole entry, looked up): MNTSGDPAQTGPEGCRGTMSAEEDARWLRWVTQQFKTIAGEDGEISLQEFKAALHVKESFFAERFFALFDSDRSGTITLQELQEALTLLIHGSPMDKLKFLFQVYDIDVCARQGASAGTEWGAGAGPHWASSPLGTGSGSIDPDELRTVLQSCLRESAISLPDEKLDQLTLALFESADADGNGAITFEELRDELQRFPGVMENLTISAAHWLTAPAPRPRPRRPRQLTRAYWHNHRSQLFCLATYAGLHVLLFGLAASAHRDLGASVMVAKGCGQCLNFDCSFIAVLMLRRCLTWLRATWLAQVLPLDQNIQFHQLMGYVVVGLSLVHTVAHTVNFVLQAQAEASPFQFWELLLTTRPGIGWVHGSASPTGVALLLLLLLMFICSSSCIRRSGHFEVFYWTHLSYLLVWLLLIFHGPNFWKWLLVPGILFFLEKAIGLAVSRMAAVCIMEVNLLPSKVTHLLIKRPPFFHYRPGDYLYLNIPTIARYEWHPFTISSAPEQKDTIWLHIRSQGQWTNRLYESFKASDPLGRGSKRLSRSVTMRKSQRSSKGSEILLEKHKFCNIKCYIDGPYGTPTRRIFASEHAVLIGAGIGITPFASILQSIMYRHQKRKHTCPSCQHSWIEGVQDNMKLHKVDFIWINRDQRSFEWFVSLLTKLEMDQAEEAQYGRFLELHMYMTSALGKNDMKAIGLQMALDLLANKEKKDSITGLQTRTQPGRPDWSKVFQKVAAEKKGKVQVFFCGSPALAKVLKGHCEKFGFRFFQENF
Sequence of NADPH oxidase 4 (Homo sapiens) (Q9NPH5 whole entry, looked up): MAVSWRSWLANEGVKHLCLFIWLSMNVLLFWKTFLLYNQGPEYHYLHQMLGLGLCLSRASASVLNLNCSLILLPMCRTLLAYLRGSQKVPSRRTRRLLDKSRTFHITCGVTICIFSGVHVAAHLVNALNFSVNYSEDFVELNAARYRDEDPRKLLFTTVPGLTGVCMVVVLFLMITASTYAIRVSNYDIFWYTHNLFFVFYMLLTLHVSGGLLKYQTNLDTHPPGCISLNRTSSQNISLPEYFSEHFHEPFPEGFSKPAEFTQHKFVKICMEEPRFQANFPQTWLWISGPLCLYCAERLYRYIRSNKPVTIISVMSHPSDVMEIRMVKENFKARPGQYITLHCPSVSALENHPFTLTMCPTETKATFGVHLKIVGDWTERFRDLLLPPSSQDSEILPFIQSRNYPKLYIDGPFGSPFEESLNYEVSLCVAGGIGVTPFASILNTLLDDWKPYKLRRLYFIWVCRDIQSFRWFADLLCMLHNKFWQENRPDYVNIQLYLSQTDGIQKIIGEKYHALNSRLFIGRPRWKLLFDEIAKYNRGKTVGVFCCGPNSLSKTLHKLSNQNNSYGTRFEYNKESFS
Sequence of Torsin-1A (Homo sapiens) (O14656 whole entry, looked up): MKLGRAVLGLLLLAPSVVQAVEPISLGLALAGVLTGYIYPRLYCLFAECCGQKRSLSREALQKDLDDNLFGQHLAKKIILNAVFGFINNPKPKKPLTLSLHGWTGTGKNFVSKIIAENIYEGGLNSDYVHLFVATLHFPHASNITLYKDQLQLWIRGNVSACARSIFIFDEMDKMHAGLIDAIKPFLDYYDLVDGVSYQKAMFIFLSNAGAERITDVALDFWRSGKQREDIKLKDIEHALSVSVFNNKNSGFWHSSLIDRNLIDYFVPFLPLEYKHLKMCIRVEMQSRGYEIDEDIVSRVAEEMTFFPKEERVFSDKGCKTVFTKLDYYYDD
Sequence of Streptavidin (Streptomyces avidinii) (P22629 whole entry, looked up): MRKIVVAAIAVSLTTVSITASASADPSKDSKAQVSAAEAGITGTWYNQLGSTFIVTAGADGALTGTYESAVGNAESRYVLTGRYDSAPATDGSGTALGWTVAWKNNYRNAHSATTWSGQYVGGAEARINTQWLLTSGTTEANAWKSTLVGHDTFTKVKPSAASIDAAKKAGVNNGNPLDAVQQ

Consider `O=C1C2C=CC(C(O)C3CCCCC3)N(Nc3ccccc3F)C2C(=O)N1c1ccccc1` (stereo not given), for which the composite z-score in experiment [1] is 0.442; in experiment [6] it was 1.5; in [7], 0.448; in [8], 0.258; in [9], 1.12; in [10], -0.324. The same compound gave a composite z-score in experiment [12] of 0.483. Besides, the z-score in experiment [2] was -2.88 (inactive); in [3], -0.469 (inactive); in experiment [4], 0.826 (inactive); in experiment [5], -0.904 (inactive); in experiment [11] it was 0.128 (inactive); in [13], 1.11 (inactive). Also, the z-score in experiment [14] is 0.304 (inactive); in experiment [15], 2.77 (inactive); in [16], -0.743 (inactive); in experiment [17], 2.15; in experiment [18], -2.64 (inactive); in experiment [19] it was -4.15 (inactive). For the same compound, the z-score in experiment [20] is -4.19.

Take `Cc1ccc(S[C@]2(C(=O)NCC(C)C)CC(=O)N(C(C)C)[C@@H]2c2ccc(CO)cc2I)cc1`: the composite z-score was 0.241 in experiment [1]; -0.807 in [6]; -0.173 in experiment [7]; -0.782 in experiment [8]; -0.607 in experiment [9]; -1.07 in experiment [10]. Moreover, the composite z-score in [12] is 0.245. Moreover, the z-score in experiment [2] was -1.44 (inactive); in [3] it was 0.502 (inactive); in experiment [4] it was 0.0909 (inactive); in [5] it was 0.205 (inactive); in [11] it was 0.746 (inactive); in [13], 4.28 (inactive). The z-score in experiment [14] is 0.965 (inactive); in experiment [15] it was 0.504 (inactive); in experiment [16], 0.279 (inactive); in experiment [17], 0.363; in experiment [18], 2.02 (inactive); in experiment [19] it was -0.511 (inactive). Besides, the z-score in [20] is 1.9.

Consider `CCOC(=O)C[C@H]1[C@H](OC(=O)c2cc3ccccc3oc2=O)[C@@H](NC(=O)c2ccc(-c3ccccc3)cc2)c2cc(OCCCO)ccc2N1C(=O)Cc1ccc(OC)cc1`, for which the composite z-score is 0.391 in experiment [1]; 0.385 in [6]; -0.0095 in [7]; 0.195 in experiment [8]; 0.775 in experiment [9]; 0.989 in [10]. Moreover, in experiment [12], the composite z-score is -0.0162. Besides, the z-score in [2] was -0.346 (inactive); in [3], -0.301 (inactive); in experiment [4] it was 0.666 (inactive); in [5] it was 0.0179 (inactive); in experiment [11], -0.601 (inactive); in experiment [13] it was 20.3 (active). Further, the z-score in [14] is 5.12 (inactive); in experiment [15], 0.557 (inactive); in experiment [16] it was 1.04 (inactive); in experiment [17], -0.192; in experiment [18] it was 1.38 (inactive); in [19], 1.08 (inactive). The z-score in experiment [20] was found to be 1.23.

As to `CS(=O)(=O)CCOC(=O)C1=CC(CCCO)=CC(C2CC2)N(Cc2sc3ccccc3c2Cl)C=C1C(=O)OCCS(C)(=O)=O` (stereo not given), the composite z-score in experiment [1] was determined as 0.296; in experiment [6], 1.41; in experiment [7], 0.523; in experiment [8], 1.15; in [9] it was 1.48; in [10], 1.41. The same compound returned a composite z-score in experiment [12] of 0.52. Further, the z-score in experiment [2] is -2.27 (inactive); in [3], -0.15 (inactive); in [4], 2.57 (inactive); in experiment [5], -0.655 (inactive); in experiment [11], -0.406 (inactive); in [13], 12.8 (active). In addition, the z-score was 2.13 (inactive) in experiment [14]; 0.978 (inactive) in experiment [15]; 1.41 (inactive) in experiment [16]; 0.248 in experiment [17]; -0.739 (inactive) in experiment [18]; -0.315 (inactive) in experiment [19]. Further, in experiment [20], the z-score is -1.11.

Consider `C=CCNC(=O)[C@H]1[C@@H]2C(=O)O[C@@H](c3ccccc3)[C@@H](c3ccccc3)N2[C@@H](c2ccc(O)cc2)[C@]12C(=O)N(C(=O)OCCOC)c1ccc(C#Cc3ccc(OC)cc3)cc12`, for which the composite z-score in experiment [1] stood at 0.334; in [6], 0.21; in experiment [7] it was 0.153; in experiment [8], 0.0502; in experiment [9] it was 0.651; in [10], 1.21. In addition, the composite z-score in [12] is 0.216. For the same compound, the z-score in experiment [2] was -2.17 (inactive); in experiment [3], 0.649 (inactive); in [4] it was -0.195 (inactive); in experiment [5], 1.43 (inactive); in [11], -0.983 (inactive); in [13] it was 2.57 (inactive). Also, the z-score was 1.28 (inactive) in experiment [14]; -0.829 (inactive) in [15]; 0.0195 (inactive) in experiment [16]; -0.376 in experiment [17]; 1.62 (inactive) in experiment [18]; 0.725 (inactive) in experiment [19]. Further, in experiment [20], the z-score was 1.13.
